# Data reported in the supplement of paper PMC6555819.
# How the values were obtained:
# Experiment in all cases: PBM binding z-score (relative to random genomic background probes); higher = stronger binding; sequences stand for … in GC…GCGATTGACAGCGTAGAATGAAGG
# [1] = test system: RARb homodimer (NR concentration 270 nM)
# Procedure, shortened: (§1)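 Random background probes are the reference for binding z-scores. These scores derive from regression-normalized fluorescence on custom Agilent 4×180K protein-binding microarrays incubated 1 h with ligand-free nuclear receptor dimers. Binding was detected with antibodies against each partner (one per run).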
# [2] = test system: RARg:RXRa (NR concentration 270 nM, RXRa partner concentration 90 nM)
# Procedure, shortened: as §1
# [3] = test system: RARg homodimer (NR concentration 270 nM)
# Procedure, shortened: as §1
# [4] = test system: RXRa DBDmut IVT, anti-RXR (DBD mutation: RXRa K156A/R161A, NR concentration 90 nM)
# Procedure, shortened: as §1
# [5] = test system: RXRa homodimer (NR concentration 180 nM)
# Procedure, shortened: as §1
# [6] = test system: THRa:RXRa (NR concentration 90 nM, RXRa partner concentration 90 nM)
# Procedure, shortened: as §1
# [7] = test system: THRa homodimer (NR concentration 90 nM)
# Procedure, shortened: as §1
# [8] = test system: VDR homodimer (NR concentration 270 nM)
# Procedure, shortened: as §1
Sequence,PBM binding z-score [1],PBM binding z-score [2],PBM binding z-score [3],PBM binding z-score [4],PBM binding z-score [5],PBM binding z-score [6],PBM binding z-score [7],PBM binding z-score [8]
GCGGCTGGGGCAAAGCAGGTTACCATAAGGTTGG,1.19,0.368,0.921,-0.596,0.116,3.18,0.108,-0.402
CCAAACAGGTGAAAGGTAACTCAGTCTGGTACGC,0.802,1.11,0.696,0.223,1.99,0.954,0.0389,0.206
TCTTGTAGATCAAGAGAGGTTAAGAAAGTGCGCT,0.846,0.415,0.178,0.14,1.21,2.27,-0.932,0.194
TCTAGTTGGTCAAAGGTCACACCCTCGAAATGCG,5.03,6.9,6.12,2.29,8.03,4.02,2.2,3.2
CCTACTAGGCCAAGGTCATTGATCAGTCAAAGCA,3.74,3.86,3.68,2.31,3.64,3.52,3.01,3.34
AGAATGAGGTGACCAAAGATCAGGGAAACGCTTG,0.672,1.06,1.01,-0.266,1.51,2.53,0.878,-0.347
TGAATGAGGTTCTAAGATCAGGGAACGTTGCAAA,-0.907,-0.113,-0.275,-0.623,-0.155,-0.125,-0.86,-0.351
CCAAGTTGGTCAAGGTCACACACGCTATAGGTAC,4.47,5.04,5.36,2.86,5.31,4.06,4.34,4.56
ATCGAAATGTCGAGGTGAGTATAGAGAAAGGGAA,-0.158,0.381,0.595,-0.737,0.198,1.24,0.217,-0.583
CCTTACGGGTCACTGACAGGTTATAGGATTTGGA,3.52,5.89,4.77,1.67,5.17,2.96,0.251,1.28
TGAATGAGGTTAACGATCAGGGAACGTGGCGTCG,0.791,1.96,1.19,0.898,2.81,2.52,0.403,0.222
GCTTGTAGATCAAGGTTGAGAAAGACTAAGCTAA,-0.753,-0.343,-0.385,0.0122,-0.32,-0.135,-0.906,-0.235
ATCTCTAGTTAAAGTTCAGTGAAAGATCGATAGA,2.53,1.88,2.04,1.84,1.22,0.988,0.202,2.47
GCTTGTTGGTCAGTAAAAGGTCACACACCGGTCG,5.37,5.53,4.67,0.545,5.16,3.5,2.15,1.68
ATCGAAAGGTCGGGAGGTGAGTATACAGAAAGGC,2.92,3.82,3.34,0.594,3.58,2.21,0.967,0.718
CCTACTGGGACAAAAAGGTCATTGATGCCGATAA,4.37,4.68,4.48,1.21,5.22,3.31,0.878,3.69
ATAGCAAGGTGATCGTGAGGTCGTTGATACTAAC,1.29,2.12,0.811,0.231,1.31,3.2,1.8,1.97
CCTACTAGGTCATGGTCAGCTAATCTACAGTATG,3.34,3.79,4.21,1.37,2.66,2.87,1.53,0.776
CCTAGCAGGCCAGTGTCACTCAAGCATTTCGCTT,0.0425,-0.0888,-0.171,0.13,-0.38,-0.213,-0.656,-0.509
GCTTACGGGTCAAAGCTTATAGCATGAATAGAAT,2.29,4.92,4.8,2.48,5.91,2.12,-0.718,0.809
GCACATAGGTAATACAAGGTGAAAGTCCGATTGT,0.838,0.572,0.547,0.115,0.869,4.19,1.02,-0.0736
ATACCAAGGTGATCGTGAGGTCGTTCATACTAAC,1.73,2.21,0.992,0.992,1.58,3.38,2.71,3.68
TCTTGTAAATCAAAGGTTAAGAAAGCCGAAGCCT,1.35,1.39,0.692,0.749,2.24,0.996,-0.284,-0.116
TCTTGTAGATCAAGCACGTTAAGAAAGCCTGAGT,-0.605,-0.0676,-0.183,0.721,0.234,-0.341,-0.599,-0.125
CCTAGCAGGCCAATCTGGGTCACTCTAGGCTTGA,2.09,0.781,1.14,0.254,0.361,3.2,0.202,-0.375
CGAACTAGGTCAGAACAGAACAGTGAAGGATGAT,1.65,2.36,3.14,0.286,1.16,1.34,-0.073,-0.0834
TCTTGTAGTTCAACAGGAGGTTAAGAAAGATCGA,2.2,4.32,2.05,2.02,2.16,2.17,-0.466,1.11
GTGACTGGGGCATCAGCAGGTTACCATAACTTAA,1.3,1.36,0.86,-0.0186,0.481,1.09,0.198,-0.0019
